Compound activity as filed in PubChem BioAssay.
The list is not random: actives were taken first. Their share in the collection is about 4.8%.
SMARCA2 act – SMARCA2 function activation, primary screen. MG213 cells, MMTV-luciferase reporter, dexamethasone, overnight. hit rate 1% among 370,000. activation, % at 9.1 µM. AID 652017; in the data active = activation above about 7.8%;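 also: 0% = vehicle wells and 100% = reference activator wells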
hgDAF-12 ag – agonists of H. glycines DAF-12 nuclear receptor | HEK293 GAL4-hgDAF12 UAS-luciferase reporter, agonist luminescence; normalized to butyrate control | activation, % at 6.8 µM | hit rate 1.8% among 370,000 | AID 687014;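 active = activation above a cutoff set at the mean of all screened compounds plus 3 SD, cut at about 10% in these data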;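 also: 0% = DMSO wells and 100% = sodium butyrate wells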
hcDAF-12 act – activates DAF-12 receptor from parasite H. contortus; activation, % at 6.8 µM; AID 652067; hit rate 1.4% among 370,000; HEK293 hcDAF-12 lit1-tk-luc reporter, luminescence; 0% DMSO, 100% Δ7-dafachronic acid;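 active = activation above the mean of all tested compounds plus 3 SD, cut at about 5.5% in these data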;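 also: 100% = response to 3 µM Δ7-dafachronic acid high control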
DAX1 inh-1 – DAX1 (NR0B1) inhibition, primary screen. HEK293T StAR-luciferase reporter, SF-1/DAX-1 repression relief. inhibition, % at 6.8 µM. hit rate 1.1% among 370,000;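 active = inhibition above the mean over all tested compounds plus 3 SD, cut at about 3.6% in these data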;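 also: 0% = DAX-1 cells with DMSO and 100% = cells lacking DAX-1 with DMSO; higher inhibition means more luminescence from relief of DAX-1 repression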
ssDAF12 agonist – S. stercoralis DAF-12 activation, primary screen; HEK293 ssDAF-12/GRIP1 lit1-tk-luc reporter, luminescence; % of 3 µM dafachronic acid response; activation, % at 6.8 µM; hit rate 1% among 370,000;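 active = activation above the mean over all tested compounds plus 3 SD, cut at about 0.9% in these data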;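 also: 0% = DMSO-only wells and 100% = 3 µM delta7-dafachronic acid wells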
DAX1 inh-2 – inhibitors of human orphan nuclear receptor DAX1 (NR0B1); P51843; HEK293 Gal4-DAX1 luciferase reporter, luminescence; inhibition, % at 6.75 µM; hit rate 0.99% among 340,000; AID 504766;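 active = inhibition above the mean over all tested compounds plus 3 SD, cut at about 4.2% in these data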;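 also: 0% = DAX1-transfected cells with DMSO and 100% = empty-vector control cells with DMSO; inhibition shows as a rise in luminescence from relieved DAX1 repression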
Target sequence (P51843 207-470 limits assumed): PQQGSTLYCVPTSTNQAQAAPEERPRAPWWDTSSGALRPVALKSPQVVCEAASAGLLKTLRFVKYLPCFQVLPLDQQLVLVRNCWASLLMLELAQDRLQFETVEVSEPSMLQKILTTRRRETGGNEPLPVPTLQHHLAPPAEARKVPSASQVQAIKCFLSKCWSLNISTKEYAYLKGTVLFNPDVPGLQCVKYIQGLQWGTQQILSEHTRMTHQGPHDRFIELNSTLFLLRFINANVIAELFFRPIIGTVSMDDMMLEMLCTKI
DAX1 inh confirm – NR0B1 (human) inhibition, confirmation. inhibition, % at 6.8 µM. HEK293T StAR-promoter luciferase reporter, SF-1/DAX-1 repression. shares compounds with DAX1 inh-1. hit rate 87% among 2,400;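 active = inhibition above the average of every tested compound plus 3 SD, cut at about 3.8% in these data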;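 also: 0% = DAX-1 cells with DMSO and 100% = no DAX-1 control cells with DMSO; active compounds raise luminescence by relieving repression of the StAR reporter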
SF1 AF2mut Luc – nonselective inhibitor or artifact in SF-1 mutant DAX1 counter-screen; HEK293 StAR-luciferase, SF-1 AF2 mutant, luminescence; inhibition, % at 6.8 µM; shares compounds with DAX1 inh-1; hit rate 78% among 2,400;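 active = inhibition above the mean of all tested compounds plus 3 SD, cut at about 3% in these data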;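 also: 0% = DAX-1 transfected cells with DMSO and 100% = cells without DAX-1 with DMSO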
* marks the source's active call; other numbers are inactive results; / = not tested or not shown.

SMILES	SMARCA2 act	hgDAF-12 ag	hcDAF-12 act	DAX1 inh-1	ssDAF12 agonist	DAX1 inh-2	DAX1 inh confirm	SF1 AF2mut Luc
CC(=O)c1sc(Nc2ccc(Oc3ccccc3)cc2)nc1C	-2.5	8.8	-0.5	9.2*	-0.2	/	3.9*	0.3
Clc1ccccc1-c1nnc(-c2cccnc2)o1	5.3	7.2	0.6	0.0	0.4	0.8	/	/
CCOc1cc(/C=N/NC(=O)c2ccccn2)ccc1OC(=O)c1ccc(F)cc1	3.1	8.9	1.4	6.1*	-0.3	1.2	2.0	4.7*
COc1ccc(OCc2nc3ccccc3[nH]2)cc1	3.9	10.1	2.2	5.7*	0.4	1.6	13.1*	8.4*
O=C(COc1ccc(Cl)cc1)NCc1nnc(SCC(=O)Nc2ccccc2)o1	-4.9	0.5	0.0	0.3	-1.0	-0.3	/	/
O=C(CSc1ncc(C(F)(F)F)cc1Cl)N1CCNC1=O	-1.4	0.4	0.8	0.0	-1.2	0.4	/	/
Cc1nnc(SCC(=O)Nc2ccc(Cl)cn2)s1	3.0	-2.1	-0.5	0.3	-0.9	2.8	/	/
Cc1ccnc(NC(=O)c2cccc(S(=O)(=O)N3CCOCC3)c2)c1	5.2	10.9*	3.3	6.1*	-0.2	0.4	4.7*	2.8
O=C(/C=C/c1ccc(F)cc1)NCCC1=CCCCC1	1.3	9.2	2.2	1.0	-0.6	-0.1	/	/
CC(=O)NC(c1cccc([N+](=O)[O-])c1)c1c(OC(C)=O)ccc2ccccc12 (centres undefined)	-2.8	-3.0	-2.3	-1.0	-0.2	-1.0	/	/
CCCCC(=O)NC(N1CCCCC1)C(Cl)(Cl)Cl (centres undefined)	-0.2	-0.7	0.6	-0.2	-1.1	0.2	/	/
COC(=O)c1sccc1NC(=O)/C=C\c1ccc(Cl)cc1Cl	1.8	3.8	-1.7	0.1	-1.2	2.2	/	/
Cc1ccc(C(=O)CSc2nnc(N)s2)c(C)c1	0.8	12.9*	3.9	7.8*	1.0*	0.9	8.9*	5.4*
O=C(Nc1ccc(F)c(Cl)c1)N1CCCCCC1	0.7	5.0	1.1	4.7*	0.0	1.2	5.2*	5.8*
c1ccc(-c2csc(Nc3ncccn3)n2)cc1	2.6	8.9	5.6	2.4	-0.5	2.2	/	/
S=C(NC1CCCCC1)N1CCOCCOCCN(C(=S)NC2CCCCC2)CCOCC1	-1.5	-0.9	0.9	0.0	-1.2	/	/	/
CC(=O)c1sc(NC(=O)c2ccc(Br)o2)nc1C	0.0	7.1	3.3	4.6*	2.1*	0.0	4.1*	5.4*
CSc1nnc(NC(=O)c2ccc3c(c2)OCO3)s1	5.6	10.6*	6.0*	13.1*	0.2	-0.8	3.5	-1.5
CSc1ccc(CC(=O)N2CCC(n3nccc3NC(=O)C3CC3)CC2)cc1	2.9	12.3*	1.4	6.0*	0.4	0.4	2.1	2.6
Cc1ccc2nc(SC(C)C(=O)N3CCOCC3)[nH]c2c1 (centres undefined)	3.1	11.2*	3.8	7.3*	-0.5	1.5	6.2*	5.0*
CCn1c2ccccc2c2cc(NC(=O)N3CCCCC3)ccc21	4.6	8.6	2.5	4.7*	-0.3	3.2	10.4*	5.4*
CC1(C)CC(=O)C=C(c2n[nH]nc2-c2ccc(F)c(F)c2)C1	-1.0	-0.5	1.5	-0.6	-1.1	1.2	/	/
O=C(CSc1nc2ccccc2[nH]1)NN=Cc1ccccc1C(=O)O	-2.1	9.5	5.9*	5.5*	0.2	/	12.0*	7.8*
O=C(CSc1nccn1-c1ccccc1)NCc1ccc(F)cc1	0.8	1.1	-0.1	0.5	-2.5	0.8	/	/
CN(C(=O)c1cccc(NC(=O)Cc2ccc(NC(=O)C3CCN(C(=O)C4CC4)CC3)cc2)c1)C1CCC1	-2.5	-0.4	0.8	5.0*	-0.2	-1.9	1.5	2.3
SMILES	SMARCA2 act	hgDAF-12 ag	hcDAF-12 act	DAX1 inh-1	ssDAF12 agonist	DAX1 inh-2	DAX1 inh confirm	SF1 AF2mut Luc
O=C(c1ccc(CS(=O)c2ccccc2Cl)o1)N1CCN(C2CCCCC2)CC1 (centres undefined)	-3.4	-0.8	-0.7	6.9*	-0.2	1.4	5.8*	-4.7
Oc1ccccc1-c1ccn[nH]1	0.6	0.8	0.8	0.2	-1.6	-0.2	/	/
COc1ccc(CC(=O)NCC2CCCN(Cc3ccc(OC)cc3F)C2)cc1 (centres undefined)	-0.5	-1.7	-0.5	-0.1	-0.6	-0.1	/	/
COC(=O)C1(C)CCCC2(C)c3cc(OC)ccc3C(=O)C(Br)C12 (centres undefined)	-4.5	-2.8	-0.9	-1.4	-1.4	0.1	/	/
COc1cccc(NC(=O)c2sc3nc4n(c(=O)c3c2C)CCC4)c1	4.4	5.7	3.0	4.7*	-0.6	0.1	5.0*	5.9*
O=C(NNC(=S)Nc1cccc(Cl)c1)c1ccccc1	3.6	6.5	3.0	5.3*	0.1	1.1	4.8*	4.0*
COc1ccccc1C(=O)NC(=S)N1CCCc2ccccc21	1.2	-2.2	2.2	-0.8	-1.4	1.5	/	/
CSc1cccc(NC(=O)c2sc3nc4n(c(=O)c3c2C)CCC4)c1	2.8	2.6	0.2	5.1*	-1.1	0.9	1.4	2.3
N/C(=N\OC(=O)c1cc(Cl)ccc1Cl)c1ccncc1	-2.1	4.5	0.5	-0.7	-1.1	0.4	/	/
Cc1ccc(C)c(OCc2cc(C(=O)N3CCN(c4ccccc4)CC3)no2)c1	1.4	9.4	3.9	6.3*	0.5	0.7	5.3*	4.8*
O=C(N[C@@H](Cc1c[nH]c2ccccc12)C(=O)O)c1ccc(Cl)cc1	-4.8	1.9	1.2	2.0	-1.2	0.1	/	/
CCc1ccc(Nc2ccc(S(=O)(=O)N3CCOCC3)cc2[N+](=O)[O-])cc1	-1.7	-0.2	-0.3	0.2	-1.8	-1.1	/	/
CCNC(=O)C1(C)CCN1C(=O)Cc1ccc(C(C)C)cc1 (centres undefined)	-3.8	1.6	0.6	0.5	-1.1	/	/	/
O=C(c1ccc(F)cc1)n1ccc(-c2cnc(-c3ccccc3)s2)n1	6.3	12.8*	5.9*	5.0*	0.9*	2.6	12.5*	5.5*
COc1ccccc1NC(=O)CSc1nnc(NC(=O)C2CCC2)s1	-3.7	0.1	-2.0	0.3	-1.0	0.2	/	/
O=C(O)c1ccc2c(c1)C(=O)N(c1cccc(C(=O)/C=C/c3ccccc3)c1)C2=O	2.4	3.2	-1.1	0.8	-1.5	-0.1	/	/
